# Test results published in PubChem BioAssay (NCATS).
# Values without a mark were called inactive. Records with an inconclusive call do not appear. A call without a number means that no potency is given here. Calls of active or inactive are those of the source. Unless noted, calls come from the whole dose curve; as a rule, active = well fitted curve in the direction sought with a large enough effect; inconclusive = small, poorly fitted or top-dose-only effect, or another doubt; inactive = no such curve, though single readings can be large; an effect the other way counts as inactive or inconclusive.
# Assays:
# [1] = target: M-phase phosphoprotein 8 (Homo sapiens) (UniProt Q99549); experiment: qHTS Validation Assay for Inhibitors for MPP8 Chromodomain Interactions with Methylated Histone Tails (AID 488949); note: top concentration of the series differs between compounds; nearly all actives have a fitted effect of over 55% in size
# M-phase phosphoprotein 8 (Homo sapiens), sequence (Q99549 whole entry, looked up): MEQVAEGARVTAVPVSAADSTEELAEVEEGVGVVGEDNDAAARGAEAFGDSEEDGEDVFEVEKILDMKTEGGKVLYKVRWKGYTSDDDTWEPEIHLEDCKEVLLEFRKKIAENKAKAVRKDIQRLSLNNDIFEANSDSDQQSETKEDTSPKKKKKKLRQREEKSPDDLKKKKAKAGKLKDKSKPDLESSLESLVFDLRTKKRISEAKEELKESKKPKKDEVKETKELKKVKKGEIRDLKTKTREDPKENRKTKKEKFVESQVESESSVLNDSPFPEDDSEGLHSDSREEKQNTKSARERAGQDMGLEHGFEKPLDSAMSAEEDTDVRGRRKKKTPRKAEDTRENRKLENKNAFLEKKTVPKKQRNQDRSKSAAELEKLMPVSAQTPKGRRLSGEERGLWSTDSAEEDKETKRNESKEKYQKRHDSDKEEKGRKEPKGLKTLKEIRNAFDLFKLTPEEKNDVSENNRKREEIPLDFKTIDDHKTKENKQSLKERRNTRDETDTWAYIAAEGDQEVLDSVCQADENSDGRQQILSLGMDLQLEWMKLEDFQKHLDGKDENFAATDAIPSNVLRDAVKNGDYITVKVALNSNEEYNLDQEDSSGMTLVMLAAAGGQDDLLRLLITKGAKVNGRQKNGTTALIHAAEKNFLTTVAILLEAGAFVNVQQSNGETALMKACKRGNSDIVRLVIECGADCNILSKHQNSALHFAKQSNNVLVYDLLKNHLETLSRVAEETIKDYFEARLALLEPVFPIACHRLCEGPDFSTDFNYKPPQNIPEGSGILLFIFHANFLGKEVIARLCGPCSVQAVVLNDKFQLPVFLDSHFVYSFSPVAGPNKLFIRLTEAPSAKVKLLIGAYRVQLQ
# Method in brief: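 MPP8 (50 nM) was pre-bound to 50 nM biotinylated H3(1-18)K9me3 peptide in PBS pH 7.4 with 0.01% Tween-20. Compounds were then added for 30 min at room temperature, and complex disruption was read by AlphaScreen with streptavidin donor and nickel-chelate acceptor beads.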
# [2] = target: ATP-dependent 6-phosphofructokinase (Trypanosoma brucei brucei) (UniProt O15648); experiment: qHTS Assay to Find Inhibitors of T. brucei phosphofructokinase: hit validation (AID 492961);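 note: luminescence reports ADP formed as PFK phosphorylates fructose-6-phosphate with ATP; series mostly up to about 51 µM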
# ATP-dependent 6-phosphofructokinase (Trypanosoma brucei brucei), sequence (O15648 whole entry, looked up): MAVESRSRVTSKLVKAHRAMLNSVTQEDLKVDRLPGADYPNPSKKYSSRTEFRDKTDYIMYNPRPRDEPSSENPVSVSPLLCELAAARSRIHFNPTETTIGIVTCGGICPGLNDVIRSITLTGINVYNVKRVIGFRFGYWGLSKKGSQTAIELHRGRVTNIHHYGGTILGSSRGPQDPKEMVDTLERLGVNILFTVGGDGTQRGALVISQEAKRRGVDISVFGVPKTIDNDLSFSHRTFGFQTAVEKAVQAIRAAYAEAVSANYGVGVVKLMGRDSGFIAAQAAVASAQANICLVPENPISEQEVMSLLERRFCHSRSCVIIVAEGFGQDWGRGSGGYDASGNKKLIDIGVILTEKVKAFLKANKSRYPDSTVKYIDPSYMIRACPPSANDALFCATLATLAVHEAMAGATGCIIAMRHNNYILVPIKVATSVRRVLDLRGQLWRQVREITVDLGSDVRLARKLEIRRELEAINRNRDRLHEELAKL
# Method in brief: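 Percent activity derived from corrected luminescence, normalized between 0x and 1x enzyme controls, then fitted to concentration-response curves. Conditions: 1.25 nM PFK, 0.1 mM ATP, 0.5 mM F6P, 45 min RT.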
# [3] = target: Transient receptor potential cation channel subfamily V member 1 (Homo sapiens) (UniProt Q8NER1); experiment: HTS Assay for Compounds that Act as Enhancers of the Vanilloid Receptor 1 (AID 488979)
# Transient receptor potential cation channel subfamily V member 1 (Homo sapiens), sequence (Q8NER1 whole entry, looked up): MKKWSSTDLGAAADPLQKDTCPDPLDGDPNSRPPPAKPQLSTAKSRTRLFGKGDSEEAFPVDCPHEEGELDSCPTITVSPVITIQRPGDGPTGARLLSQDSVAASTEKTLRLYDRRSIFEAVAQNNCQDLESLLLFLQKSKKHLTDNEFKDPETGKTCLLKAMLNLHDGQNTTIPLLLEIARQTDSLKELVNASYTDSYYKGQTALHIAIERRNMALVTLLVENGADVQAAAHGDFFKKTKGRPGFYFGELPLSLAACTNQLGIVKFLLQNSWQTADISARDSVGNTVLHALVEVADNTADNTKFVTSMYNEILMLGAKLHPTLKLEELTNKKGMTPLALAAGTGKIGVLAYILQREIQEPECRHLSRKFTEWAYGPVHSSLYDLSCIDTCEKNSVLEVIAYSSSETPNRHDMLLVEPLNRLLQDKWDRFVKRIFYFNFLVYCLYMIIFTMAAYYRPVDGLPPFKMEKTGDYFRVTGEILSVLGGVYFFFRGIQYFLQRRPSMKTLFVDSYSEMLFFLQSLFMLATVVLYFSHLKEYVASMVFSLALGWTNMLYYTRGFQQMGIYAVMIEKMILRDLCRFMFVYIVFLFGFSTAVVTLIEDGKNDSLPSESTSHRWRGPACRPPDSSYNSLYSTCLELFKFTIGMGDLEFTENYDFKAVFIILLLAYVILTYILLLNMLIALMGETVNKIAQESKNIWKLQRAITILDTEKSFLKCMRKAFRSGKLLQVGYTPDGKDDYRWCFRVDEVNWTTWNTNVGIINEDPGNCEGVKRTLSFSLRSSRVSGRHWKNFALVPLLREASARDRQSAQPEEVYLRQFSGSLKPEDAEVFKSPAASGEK
# Method in brief: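 TRPV1-expressing cells loaded with Fluo-8 calcium dye; compounds added and calcium influx read kinetically for 3 min (agonist phase), then capsaicin at EC20 added and read 2 min more for enhancement. Fluorescence ex 480/em 520 nm.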
# [4] = target: Thyrotropin receptor (Homo sapiens) (UniProt P16473); experiment: qHTS Assay for Antagonists of the Thyroid Stimulating Hormone Receptor (AID 488980); note: series mostly up to about 58 µM
# Thyrotropin receptor (Homo sapiens), sequence (P16473 whole entry, looked up): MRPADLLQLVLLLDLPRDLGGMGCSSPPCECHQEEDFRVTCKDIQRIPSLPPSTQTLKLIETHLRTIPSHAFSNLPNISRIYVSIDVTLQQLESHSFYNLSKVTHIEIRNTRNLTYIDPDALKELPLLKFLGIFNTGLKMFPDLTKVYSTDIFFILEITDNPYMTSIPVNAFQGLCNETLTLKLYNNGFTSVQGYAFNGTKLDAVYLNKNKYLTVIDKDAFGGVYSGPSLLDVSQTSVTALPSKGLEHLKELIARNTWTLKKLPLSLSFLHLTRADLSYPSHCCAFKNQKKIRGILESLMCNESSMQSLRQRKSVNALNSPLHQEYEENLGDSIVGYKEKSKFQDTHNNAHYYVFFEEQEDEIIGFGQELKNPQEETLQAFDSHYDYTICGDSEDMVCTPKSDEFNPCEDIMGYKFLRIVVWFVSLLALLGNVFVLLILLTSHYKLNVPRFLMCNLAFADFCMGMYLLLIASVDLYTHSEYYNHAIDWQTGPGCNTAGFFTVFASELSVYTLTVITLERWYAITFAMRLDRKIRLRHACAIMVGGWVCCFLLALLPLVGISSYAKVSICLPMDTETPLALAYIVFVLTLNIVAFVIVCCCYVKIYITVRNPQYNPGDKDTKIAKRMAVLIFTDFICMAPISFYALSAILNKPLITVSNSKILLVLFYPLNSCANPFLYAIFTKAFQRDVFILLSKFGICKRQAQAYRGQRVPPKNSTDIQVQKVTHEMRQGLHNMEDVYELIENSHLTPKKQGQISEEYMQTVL
# Method in brief: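 TSHR-transfected HEK293 cells (2000/well) in HEPES-buffered HBSS with 70 uM RO 20-1724 were stimulated with 4 nM TSH (EC80, final) in the presence of compound. cAMP was measured by HTRF competition after lysis and 30 min at RT.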
# [5] = target: Thyrotropin-releasing hormone receptor (Homo sapiens) (UniProt P34981); experiment: qHTS for Small Molecule Agonists and Allosteric Enhancers of Human TRH Receptor: Validation Screen for Agonists (AID 493127;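 active = calcium activation more than 3 SD above the typical response in the agonist read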;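 note: intracellular calcium rise by fluo-8 fluorescence before TRH EC20 addition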); conditions: TRH receptor agonist cell assay; at 2 µM; stronger effect = higher value
# Thyrotropin-releasing hormone receptor (Homo sapiens), sequence (P34981 whole entry, looked up): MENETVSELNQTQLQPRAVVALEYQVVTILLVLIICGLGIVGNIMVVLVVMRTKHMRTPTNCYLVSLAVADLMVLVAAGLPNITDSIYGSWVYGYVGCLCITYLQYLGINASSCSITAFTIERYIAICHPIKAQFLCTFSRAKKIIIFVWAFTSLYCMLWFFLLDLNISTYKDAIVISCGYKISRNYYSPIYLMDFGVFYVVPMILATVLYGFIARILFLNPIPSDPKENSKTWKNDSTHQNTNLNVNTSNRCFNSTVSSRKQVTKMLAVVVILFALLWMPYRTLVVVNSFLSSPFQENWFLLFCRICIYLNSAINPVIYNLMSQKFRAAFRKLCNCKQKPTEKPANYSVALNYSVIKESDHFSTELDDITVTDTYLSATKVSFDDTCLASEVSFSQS
# Method in brief: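 Kinetic fluorescence assay of agonist-induced calcium release: overnight-plated TRHR cells, room-temperature fluo-8 loading, baseline then compound addition with per-second reads.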
# [6] = target: Galactokinase (Homo sapiens) (UniProt P51570); experiment: qHTS Validation Assay for Inhibitors of Human Galactokinase (GALK) (AID 493189)
# Galactokinase (Homo sapiens), sequence (P51570 whole entry, looked up): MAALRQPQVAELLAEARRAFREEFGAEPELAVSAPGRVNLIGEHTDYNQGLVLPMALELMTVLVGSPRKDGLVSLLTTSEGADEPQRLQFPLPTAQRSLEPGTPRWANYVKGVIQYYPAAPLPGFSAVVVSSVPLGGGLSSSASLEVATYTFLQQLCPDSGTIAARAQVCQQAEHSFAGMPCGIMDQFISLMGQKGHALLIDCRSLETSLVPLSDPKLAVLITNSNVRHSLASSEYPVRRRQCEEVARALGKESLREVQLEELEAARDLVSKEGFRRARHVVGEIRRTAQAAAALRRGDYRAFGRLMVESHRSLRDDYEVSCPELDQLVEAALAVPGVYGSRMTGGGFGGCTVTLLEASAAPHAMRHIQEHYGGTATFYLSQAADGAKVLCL
# Method in brief: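 GALK (5 nM) with 35 uM ATP and 100 uM galactose in HEPES pH 8.0 with MgCl2, NaCl, DTT and BSA. Reaction ran 1 h at room temperature. Residual ATP read by Kinase-Glo Plus luminescence.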
# [7] = Validation screen for small molecules that induce DNA re-replication in SW480 colon adenocarcinoma cells (AID 504364)
# Method in brief: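 Hoechst-stained SW480 nuclei, imaged at 405 nm excitation after 48 hr compound exposure, were counted for elevated DNA content as the re-replication signal.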
# [8] = target: D(1A) dopamine receptor (Homo sapiens) (UniProt P21728); experiment: HTS Assay for Allosteric Agonists of the Human D1 Dopamine Receptor: Primary Screen for Potentiators (AID 488982)
# D(1A) dopamine receptor (Homo sapiens), sequence (P21728 whole entry, looked up): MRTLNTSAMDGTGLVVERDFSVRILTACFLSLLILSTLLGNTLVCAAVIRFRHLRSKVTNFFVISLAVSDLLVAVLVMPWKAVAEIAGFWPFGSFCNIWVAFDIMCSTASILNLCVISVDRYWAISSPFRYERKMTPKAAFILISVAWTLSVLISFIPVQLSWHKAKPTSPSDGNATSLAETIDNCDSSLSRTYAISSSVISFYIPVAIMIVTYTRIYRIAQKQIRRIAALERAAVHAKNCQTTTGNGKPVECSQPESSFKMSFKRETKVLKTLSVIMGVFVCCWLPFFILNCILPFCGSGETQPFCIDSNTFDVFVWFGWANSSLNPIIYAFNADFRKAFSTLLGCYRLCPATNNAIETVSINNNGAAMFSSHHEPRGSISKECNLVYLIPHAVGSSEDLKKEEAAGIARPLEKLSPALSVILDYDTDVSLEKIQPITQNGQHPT
# Method in brief: (§1)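 Tetracycline-induced HEK293 T-REx cells force-coupled to calcium signalling were incubated overnight at 30 C and dye-loaded at room temperature. Calcium flux over 180 s after compound addition flagged agonists; a further 180 s read after EC20 dopamine flagged potentiators.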
# [9] = Validation screen for small molecules that induce genotoxicity in human embryonic kidney (HEK293T) cells expressing luciferase-tagged ELG1 (AID 493106)
# Method in brief: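 In this validation screen, increased ELG1-luciferase signal flags compounds causing genetic stress. HEK293T reporter cells are treated 16 hr (37 °C, 5% CO2), developed with ONE-Glo for 30 min at room temperature, and imaged on a CCD-based reader.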
# [10] = target: Thioredoxin reductase 1, cytoplasmic (Rattus norvegicus) (UniProt O89049); experiment: qHTS Assay for Substrates of Mammalian Selenoprotein Thioredoxin Reductase 1 (TrxR1) (AID 488772);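 note: series mostly up to about 57 µM; a drop in NADPH fluorescence below the no-compound background marks a TrxR1 substrate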
# Method in brief: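 In this dual-purpose format, potential substrates are identified from the first fluorescence read after selenite addition, not from the 8-minute delta. Rat enzyme is preincubated with NADPH and then with compound at ~22 deg C.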
# [11] = target: Flap endonuclease 1 (Homo sapiens) (UniProt P39748); experiment: qHTS Validation Assay for the Inhibitors of Human Flap endonuclease 1 (FEN1) (AID 488816)
# Method in brief: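 Steps: add FEN1 (10 nM reagent) or buffer only; pin compounds; hold 15 min at room temperature; start with substrate, 50 nM final; read at 0 and 15 min; correct, normalize and fit a four-parameter Hill curve.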
# [12] = target: Chromobox protein homolog 1 (Homo sapiens) (UniProt P83916); experiment: qHTS Validation Assay for Inhibitors of HP1-beta Chromodomain Interactions with Methylated Histone Tails (AID 488953); note: nearly all actives have a fitted effect of over 50% in size; note: potency is the fitted concentration of half-maximal effect
# Chromobox protein homolog 1 (Homo sapiens), sequence (P83916 whole entry, looked up): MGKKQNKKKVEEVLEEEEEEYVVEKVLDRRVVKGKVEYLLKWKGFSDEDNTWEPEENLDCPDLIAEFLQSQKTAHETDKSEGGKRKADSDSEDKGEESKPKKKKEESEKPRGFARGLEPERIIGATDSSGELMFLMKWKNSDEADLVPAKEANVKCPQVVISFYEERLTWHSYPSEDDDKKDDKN
# Method in brief: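 Compounds pinned into a preassembled complex of HP1-beta and trimethyl-K9 histone H3(1-18) biotin peptide (50 nM each; PBS pH 7.4, 0.01% Tween-20). After 30 min, bead-based AlphaScreen detection followed.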
# [13] = target: Methanococcus maripaludis chaperonin (MmCpn) (UniProt Q6LX38); experiment: High-Throughput Screening for Modulators of Cytosolic Chaperonin Activity: MmCpn Primary Screen (AID 488978);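 note: 50 nM MmCpn enzyme hydrolysing 30 µM ATP at 37 °C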
# Method in brief: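 MmCpn at 50 nM final was preincubated 5 min at RT with compound. ATP was then added at 30 uM final for 10 min at 37 C. ADP formed was detected by Transcreener HTRF (665/590 nm).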
# [14] = target: D(1A) dopamine receptor (Homo sapiens) (UniProt P21728); experiment: HTS Assay for Allosteric Agonists of the Human D1 Dopamine Receptor: Primary Screen for Agonists (AID 488981)
# Method in brief: as §1
# [15] = target: D(1A) dopamine receptor (Homo sapiens) (UniProt P21728); experiment: HTS Assay for Allosteric Agonists of the Human D1 Dopamine Receptor: Primary Screen for Antagonists (AID 488983);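 note: calcium flux response to an EC80 dopamine challenge measured with no-wash dye; nearly all actives have a fitted effect of over 65% in size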
# Method in brief: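 In this primary screen, compounds are applied to calcium-dye-loaded HEK293 T-REx cells with force-coupled D1 expression induced overnight at 30 C. An EC80 of dopamine follows the 180 s compound phase, and calcium is monitored for a further 180 s.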
# [16] = target: ATPase family AAA domain-containing protein 5 (Homo sapiens) (UniProt Q96QE3); experiment: Validation screen for small molecules that inhibit ELG1-dependent DNA repair in human embryonic kidney (HEK293T) cells expressing luciferase-tagged ELG1 (AID 493107);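 note: cells co-treated with the DNA-damaging agent 5-fluorouridine alongside compound; series mostly up to about 46 µM; inhibitors lower the ELG1-luciferase luminescence signal; nearly all actives have a fitted effect of over 70% in size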
# Method in brief: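 Compounds reducing 5-fluorouridine-driven ELG1-luciferase signal in HEK293T cells were scored; exposure lasted 16 hr at 37 °C with luminescence detected via ONE-Glo.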
# [17] = qHTS for Inhibitors of Cell Surface uPA Generation: Validation Assay (AID 493164);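 note: RAW 264.7 macrophage cells exposed to compound for 18 h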
# Method in brief: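 Compounds are titrated over seven points (2.45 nM–38.3 uM final) onto pre-plated RAW 264.7 cells and incubated for 18 h. Retained intracellular ATP, measured with ATP-Lite, indicates blocked lethal factor entry.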
# [18] = target: Peptidyl-prolyl cis-trans isomerase NIMA-interacting 1 (Homo sapiens) (UniProt Q13526); experiment: qHTS Validation Assay to Find Inhibitors of Pin1 (AID 504536; active = well fitted inhibition curve with a large enough effect in the polarisation, with a control signal flat, not every such curve was filed as active; the % refers to the polarisation)
# Method in brief: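 Fluorescence polarization competition: compounds (titration) displace HiFluor-488-labeled Pin1-1b peptide from Pin1 (0.3 uM final) in pH 7.5 HEPES buffer with DTT, 10 min at room temperature; %Activity normalized to no-enzyme wells, curves fitted.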
# [19] = target: phosphoglycerate mutase (Leishmania major) (UniProt Q4Q090); experiment: qHTS Validation Assay to Find Inhibitors of Phosphoglycerate Mutase (AID 504548);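 note: end-point luminescence from Kinase-GloPlus after the PGAM reaction; series mostly up to about 58 µM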
# phosphoglycerate mutase (Leishmania major), sequence (Q4Q090 1-553): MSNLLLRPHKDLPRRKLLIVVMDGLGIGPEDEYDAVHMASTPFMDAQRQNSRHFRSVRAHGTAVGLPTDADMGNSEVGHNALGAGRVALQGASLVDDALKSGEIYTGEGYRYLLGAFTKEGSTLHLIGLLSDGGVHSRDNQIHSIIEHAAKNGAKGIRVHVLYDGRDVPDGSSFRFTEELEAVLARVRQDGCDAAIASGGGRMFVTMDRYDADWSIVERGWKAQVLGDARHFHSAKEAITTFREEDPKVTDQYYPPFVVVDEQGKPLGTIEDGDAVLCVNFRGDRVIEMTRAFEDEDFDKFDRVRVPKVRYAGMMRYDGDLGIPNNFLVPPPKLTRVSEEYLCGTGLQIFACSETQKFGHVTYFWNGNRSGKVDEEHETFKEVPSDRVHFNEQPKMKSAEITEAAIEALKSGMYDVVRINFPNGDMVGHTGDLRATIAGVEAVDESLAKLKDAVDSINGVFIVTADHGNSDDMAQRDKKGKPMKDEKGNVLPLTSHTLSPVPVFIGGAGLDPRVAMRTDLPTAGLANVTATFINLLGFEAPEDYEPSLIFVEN
# Method in brief: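 L. major PGAM (1.25nM final) was added to substrate buffer and pinned compound, incubated 45 minutes at room temperature, then Kinase-GloPlus added; luminescence read after 10 minutes. Buffer: 100 mM TEA pH 7.6, 5 mM MgCl2, 0.01% Tween-20.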
structure (smiles),measurement,setting,value
Cc1nnc(SCC2=C(C(=O)O)N3C(=O)[C@@H](NC(=O)Cn4cnnn4)[C@H]3SC2)s1,Potency,[1],inactive
COc1c2c(cc3c1OCO3)CCN(C)C2,outcome,[2],inactive
CC(C)(C)NCC(O)c1cc(Cl)c(N)c(C(F)(F)F)c1 (stereo not drawn),outcome,[2],inactive
C[C@]12CCC(=O)C=C1CC[C@@H]1[C@@H]2CC[C@]2(C)C(=O)CC[C@@H]12,Potency,[1],inactive
same,outcome,[3],inactive
same,outcome,[4],inactive
same,outcome,[2],inactive
same,activation,[5],2.12%
same,outcome,[6],inactive
same,outcome,[7],inactive
CC(C)C[C@H]1C(=O)N2CCC[C@H]2[C@]2(O)O[C@](NC(=O)[C@@H]3C=C4c5cccc6[nH]c(Br)c(c56)C[C@H]4N(C)C3)(C(C)C)C(=O)N12,outcome,[8],inactive
same,outcome,[9],inactive
O=P1(N(CCCl)CCCl)NCCCO1 (stereo not drawn),outcome,[10],inactive
same,outcome,[11],inactive
same,Potency,[1],inactive
same,Potency,[12],6 nM (active)
same,outcome,[13],inactive
same,outcome,[3],inactive
same,outcome,[4],inactive
same,Potency,[14],inactive
same,outcome,[8],inactive
same,outcome,[15],inactive
same,outcome,[9],inactive
same,outcome,[16],inactive
same,activation,[5],-0.25%
same,outcome,[17],inactive
same,outcome,[6],inactive
same,outcome,[7],inactive
same,outcome,[18],inactive
same,outcome,[19],inactive
O=C(O)CCCc1ccc(N(CCCl)CCCl)cc1,outcome,[10],inactive
same,outcome,[11],inactive
same,Potency,[1],inactive
same,Potency,[12],inactive
same,outcome,[13],inactive
same,outcome,[3],inactive
same,outcome,[4],inactive
same,Potency,[14],inactive
same,outcome,[8],inactive
same,outcome,[15],inactive
same,outcome,[9],inactive
same,outcome,[16],inactive
same,activation,[5],-4.56%
same,outcome,[17],inactive
same,outcome,[6],inactive
same,outcome,[7],inactive
same,outcome,[18],inactive
same,outcome,[19],inactive
